Assay results: PubChem BioAssay (EPA / NIEHS)
Activity calls are given as the source filed them. How the source made its calls: active means hit-call score of the fitted dose curve at least 0.9, where 1 is the maximum; inactive means score below 0.9.

How the values were obtained:
Conditions in all cases: mRNA level, 48 h; actives raise or lower the signal
[1] = read-out: Cytochrome P450 (CYP2B6), CYP2B6 (gene 1555); assay: LTEA_HepaRG_CYP2B6: Life Technologies and Expression Analysis (LTEA) Assay for Cytochrome P450 (CYP2B6) using HepaRG (AID 2283481)
Summary of the method: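 CYP2B6 transcript level quantified by qRT-PCR against three housekeeping genes, fitted bidirectionally relative to DMSO. HepaRG cultures received chemicals for 48 h, 8-point half-log series from 100 uM in 0.5% DMSO, duplicate wells, serum-free induction medium.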

[2] = read-out: Cytochrome P450 2C19 (Homo sapiens) (UniProt P33261); assay: LTEA_HepaRG_CYP2C19: Life Technologies and Expression Analysis (LTEA) Assay for CYP2C19 using HepaRG (AID 2283482)
Summary of the method: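 CYP2C19 transcript levels by qRT-PCR, normalized to three housekeeping genes, in HepaRG cells after 48 h chemical exposure. Eight-point half-log series topping at 100 uM, 0.5% DMSO vehicle. Increases and decreases both fitted against DMSO.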

[3] = read-out: CYP2C8 (gene 1558); assay: LTEA_HepaRG_CYP2C8: Life Technologies and Expression Analysis (LTEA) Assay for CYP2C8 using HepaRG (AID 2283483)
Summary of the method: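 HepaRG (human liver line), 48 h chemical exposure, 8-pt half-log series from 100 uM, 0.5% DMSO vehicle. Readout: CYP2C8 transcript by qRT-PCR, housekeeping-normalized. Bidirectional fit vs DMSO baseline.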

[4] = read-out: CYP2C9 (gene 1559); assay: LTEA_HepaRG_CYP2C9: Life Technologies and Expression Analysis (LTEA) Assay for CYP2C9 using HepaRG (AID 2283484)
Summary of the method: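 HepaRG, 48 h dosing, 8-pt half-log series, top 100 uM, 0.5% DMSO vehicle. Read-out: CYP2C9 transcript by TaqMan qRT-PCR, housekeeping-normalized (ACTB/GAPDH/POLR2A). Gain or loss fitted vs DMSO baseline.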

[5] = read-out: CYP2E1 (gene 1571); assay: LTEA_HepaRG_CYP2E1: Life Technologies and Expression Analysis (LTEA) Assay for CYP2E1 using HepaRG (AID 2283485)
Summary of the method: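 Assay uses 48 h exposure of HepaRG hepatic cells, eight concentrations to 100 uM. Expression of CYP2E1 is quantified by TaqMan qRT-PCR with ACTB, GAPDH and POLR2A normalization; curves fitted in both directions relative to vehicle.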

[6] = read-out: CYP4A11 (gene 1579); assay: LTEA_HepaRG_CYP4A11: Life Technologies and Expression Analysis (LTEA) Assay for CYP4A11 using HepaRG (AID 2283486)
Summary of the method: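 Readout is CYP4A11 transcript level by qRT-PCR, normalized to three housekeeping genes and fitted bidirectionally against 0.5% DMSO. Human HepaRG cells were treated 48 h, in duplicate, with an 8-point half-log series topping at 100 uM.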

[7] = read-out: Cytochrome P450 3A4 (Homo sapiens) (UniProt P08684); assay: LTEA_HepaRG_CYP3A4: Life Technologies and Expression Analysis (LTEA) Assay for CYP3A4 using HepaRG (AID 2283487)
Summary of the method: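 HepaRG, 48 h exposure, 8-pt CRC from 100 uM (half-log), 0.5% DMSO, duplicates; serum-free induction medium. Readout: CYP3A4 mRNA, qRT-PCR, ACTB/GAPDH/POLR2A normalization. Bidirectional fit vs DMSO.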

[8] = read-out: DNA damage-inducible transcript 3 (DDIT3), DDIT3 (gene 1649); assay: LTEA_HepaRG_DDIT3: Life Technologies and Expression Analysis (LTEA) Assay for DNA damage-inducible transcript 3 (DDIT3) using HepaRG (AID 2283488)
Summary of the method: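 Eight-point concentration-response (100 uM highest, half-log dilutions) in HepaRG, 48 h, duplicate wells. Endpoint: qRT-PCR mRNA, normalized (ACTB, GAPDH, POLR2A), bidirectional fitting with DMSO as baseline.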

[9] = read-out: Pro-epidermal growth factor (Homo sapiens) (UniProt P01133); assay: LTEA_HepaRG_EGF: Life Technologies and Expression Analysis (LTEA) Assay for Epidermal growth factor (EGF) using HepaRG (AID 2283489)
Summary of the method: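 EGF transcript measured by Fluidigm TaqMan qRT-PCR with three housekeeping genes for normalization, 48 h after dosing HepaRG cultures in duplicate (top 100 uM, half-log steps, 0.5% DMSO vehicle). Gain or loss relative to DMSO fitted.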

[10] = read-out: Early growth response protein 1 (EGR1) transcription factor, EGR1 (gene 1958); assay: LTEA_HepaRG_EGR1: Life Technologies and Expression Analysis (LTEA) Assay for Early growth response protein 1 (EGR1) transcription factor using HepaRG (AID 2283490)
Summary of the method: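 HepaRG, 48 h exposure, 8-pt half-log series from 100 uM, 0.5% DMSO vehicle; EGR1 transcript by TaqMan qRT-PCR (Fluidigm array), housekeeping-normalized; bidirectional fit relative to DMSO baseline.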

[11] = read-out: Ezrin (EZR), EZR (gene 7430); assay: LTEA_HepaRG_EZR: Life Technologies and Expression Analysis (LTEA) Assay for Ezrin (EZR) using HepaRG (AID 2283491)
Summary of the method: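 Read-out is EZR transcript level by qRT-PCR, normalized to three housekeeping genes and fitted bidirectionally against the DMSO control. Human HepaRG cells received test chemicals for 48 h at eight half-log concentrations up to 100 uM in 0.5% DMSO.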

[12] = read-out: Cytochrome P450 3A7 (Homo sapiens) (UniProt P24462); assay: LTEA_HepaRG_CYP3A7: Life Technologies and Expression Analysis (LTEA) Assay for CYP3A7 using HepaRG (AID 2283492)
Summary of the method: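 CYP3A7 transcript measured by qRT-PCR (ACTB, GAPDH, POLR2A normalization) after 48 h chemical exposure of HepaRG cells in duplicate. Eight half-log concentrations, maximum 100 uM, 0.5% DMSO vehicle; bidirectional curve fitting against DMSO baseline.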

[13] = read-out: CYP3A5 (gene 1577); assay: LTEA_HepaRG_CYP3A5: Life Technologies and Expression Analysis (LTEA) Assay for CYP3A5 using HepaRG (AID 2283493)
Summary of the method: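 Readout was CYP3A5 mRNA by qRT-PCR. HepaRG cultures were exposed for 48 h in serum-free induction medium to chemicals at up to 100 uM, and responses were fitted in both directions relative to DMSO vehicle.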

[14] = read-out: Fatty Acid-Binding Protein 1 (FABP1), FABP1 (gene 2168); assay: LTEA_HepaRG_FABP1: Life Technologies and Expression Analysis (LTEA) Assay for Fatty Acid-Binding Protein 1 (FABP1) using HepaRG (AID 2283494)
Summary of the method: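 qRT-PCR readout of FABP1 transcript (normalized to three housekeeping genes) after 48 h chemical exposure of HepaRG cells; eight concentrations, half-log steps, max 100 uM, 0.5% DMSO vehicle; gain or loss fitted relative to DMSO baseline.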

[15] = read-out: Cytochrome P450 4A22 (Homo sapiens) (UniProt Q5TCH4); assay: LTEA_HepaRG_CYP4A22: Life Technologies and Expression Analysis (LTEA) Assay for Cytochrome P450 4A22 (CYP4A22) using HepaRG (AID 2283495)
Summary of the method: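 Gene expression measured by qRT-PCR against three housekeeping genes (ACTB, GAPDH, POLR2A), with gain or loss fitted relative to 0.5% DMSO vehicle. HepaRG cultures received 48 h chemical treatment, top concentration 100 uM, half-log steps, duplicate wells.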

[16] = read-out: Cytochrome P450 7A1 (Homo sapiens) (UniProt P22680); assay: LTEA_HepaRG_CYP7A1: Life Technologies and Expression Analysis (LTEA) Assay for Cytochrome P450 7A1 (CYP7A1) using HepaRG (AID 2283496)
Summary of the method: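 Using 0.5% DMSO as vehicle and baseline, chemicals were tested in duplicate over an 8-point range from 100 uM on HepaRG cells for 48 h; qRT-PCR signals were normalised to ACTB, GAPDH and POLR2A.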

[17] = read-out: growth arrest and DNA damage 45 (GADD45G), GADD45G (gene 10912); assay: LTEA_HepaRG_GADD45G: Life Technologies and Expression Analysis (LTEA) Assay for growth arrest and DNA damage 45 (GADD45G) using HepaRG (AID 2283499)
Summary of the method: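 GADD45G transcript level by qRT-PCR (housekeeping-normalized: ACTB, GAPDH, POLR2A) after 48 h chemical treatment of a single HepaRG lot in serum-free induction medium; eight-point half-log series up to 100 uM in 0.5% DMSO, duplicates, up- or down-regulation scored.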

Measured: AC50

Chain of Cytochrome P450 3A7 (Homo sapiens) (P24462 whole entry, looked up): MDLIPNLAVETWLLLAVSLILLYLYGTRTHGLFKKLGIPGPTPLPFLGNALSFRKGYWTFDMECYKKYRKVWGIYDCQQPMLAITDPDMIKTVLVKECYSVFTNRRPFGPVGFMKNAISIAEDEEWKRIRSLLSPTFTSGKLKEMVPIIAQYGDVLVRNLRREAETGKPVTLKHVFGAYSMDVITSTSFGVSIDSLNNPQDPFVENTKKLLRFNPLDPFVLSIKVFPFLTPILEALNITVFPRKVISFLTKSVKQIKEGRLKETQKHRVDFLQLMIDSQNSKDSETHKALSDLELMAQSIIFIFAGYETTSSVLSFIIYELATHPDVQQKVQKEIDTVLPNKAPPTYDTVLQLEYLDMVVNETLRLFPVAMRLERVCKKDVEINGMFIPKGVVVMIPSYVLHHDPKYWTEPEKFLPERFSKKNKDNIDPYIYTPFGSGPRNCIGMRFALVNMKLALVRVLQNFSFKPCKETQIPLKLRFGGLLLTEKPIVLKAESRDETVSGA
Chain of Cytochrome P450 2C19 (Homo sapiens) (P33261 whole entry, looked up): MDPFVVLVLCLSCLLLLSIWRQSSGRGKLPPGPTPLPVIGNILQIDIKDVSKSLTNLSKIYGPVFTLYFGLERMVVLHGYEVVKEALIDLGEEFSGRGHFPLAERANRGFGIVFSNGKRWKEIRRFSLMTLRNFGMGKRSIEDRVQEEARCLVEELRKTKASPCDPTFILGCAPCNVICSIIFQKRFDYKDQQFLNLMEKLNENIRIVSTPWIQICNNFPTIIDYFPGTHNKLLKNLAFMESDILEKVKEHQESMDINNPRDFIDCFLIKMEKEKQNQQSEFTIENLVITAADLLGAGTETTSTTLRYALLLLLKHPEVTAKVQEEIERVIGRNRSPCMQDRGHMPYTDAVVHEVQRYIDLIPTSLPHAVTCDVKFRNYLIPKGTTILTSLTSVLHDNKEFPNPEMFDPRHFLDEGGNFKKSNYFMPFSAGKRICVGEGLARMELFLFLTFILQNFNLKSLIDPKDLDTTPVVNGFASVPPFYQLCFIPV
Chain of Cytochrome P450 3A4 (Homo sapiens) (P08684 whole entry, looked up): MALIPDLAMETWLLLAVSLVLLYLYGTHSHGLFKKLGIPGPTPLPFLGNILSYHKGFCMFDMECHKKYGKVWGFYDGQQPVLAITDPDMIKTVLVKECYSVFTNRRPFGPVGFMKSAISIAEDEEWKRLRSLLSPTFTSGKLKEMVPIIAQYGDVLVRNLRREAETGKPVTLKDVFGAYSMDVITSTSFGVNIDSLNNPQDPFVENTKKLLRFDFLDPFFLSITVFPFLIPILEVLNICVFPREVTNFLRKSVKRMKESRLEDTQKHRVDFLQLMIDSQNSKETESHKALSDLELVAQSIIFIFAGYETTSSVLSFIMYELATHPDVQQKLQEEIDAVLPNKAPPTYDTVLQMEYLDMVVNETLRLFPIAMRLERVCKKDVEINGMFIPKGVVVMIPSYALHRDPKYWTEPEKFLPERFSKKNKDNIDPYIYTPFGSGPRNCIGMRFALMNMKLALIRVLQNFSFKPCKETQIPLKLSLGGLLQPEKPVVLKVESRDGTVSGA

CNC(=O)Oc1cccc(N=CN(C)C)c1
inactive: all assays above

N#CN
inactive: all assays above

CCCN(CCC)c1c([N+](=O)[O-])cc(C(F)(F)F)cc1[N+](=O)[O-]
active: [1] 50 µM
inactive: all other assays above

COP(=S)(OC)Oc1ccc(SC)c(C)c1
active: [1] 7.23 µM | [2] 50 µM | [5] 18.9 µM
not listed: [7] | [12]
inactive: all other assays above

O=S1OCC2C(CO1)C1(Cl)C(Cl)=C(Cl)C2(Cl)C1(Cl)Cl (stereo not given)
active: [1] 90.1 µM | [2] 89.2 µM | [3] 81.1 µM | [4] 82.4 µM | [5] 55.7 µM | [6] 62.6 µM | [7] 11.7 µM | [8] 80 µM | [12] 50 µM | [14] 43.6 µM | [15] 60.4 µM | [16] 40.4 µM | [17] 88.6 µM
inactive: [9] | [10] | [11] | [13]

CCOC1Oc2ccc(OS(C)(=O)=O)cc2C1(C)C (stereo not given)
inactive: [9] | [10] | [12]
active: [1] 91.3 µM | [2] 11.7 µM | [3] 86.4 µM | [4] 82 µM | [5] 62.6 µM | [6] 69.1 µM | [7] 11.8 µM | [8] 93 µM | [11] 78.8 µM | [13] 75.2 µM | [14] 63.7 µM | [15] 62.6 µM | [16] 85.6 µM | [17] 78.3 µM
